Screens deposited in PubChem by National Center for Advancing Translational Sciences (NCATS).
CtBP-E1A blk – CtBP/E1A binding inhibition. AID 651724. activity change, % (test concentration not listed). AlphaScreen GST-E1A/His-CtBP binding, 1536-well; stronger effect = lower value. actives 0.49% (n = 340,000); in the data active = activity change below about -65%; inconclusive = mostly about -30% to -63%
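Protein mix (5X: 125 nM each GST-E1A, His-CtBP) was incubated with pinned compound 2 h at 37 deg C in dark, in 50 mM Tris pH 8.0 buffer with 300 mM NaCl. Glutathione donor and nickel acceptor beads followed; AlphaScreen signal read after 1 h.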
Six1-Eya2 inh – Six1/Eya2 interaction inhibition. Q15475+O00167. AlphaScreen GST-Six1/His-Eya2 binding, biochemical; stronger effect = lower value. activity change, % (test concentration not listed). actives 0.56% (n = 360,000); in the data active = activity change below about -65%; inconclusive = mostly about -30% to -63%
Target sequence (O00167 whole entry, looked up): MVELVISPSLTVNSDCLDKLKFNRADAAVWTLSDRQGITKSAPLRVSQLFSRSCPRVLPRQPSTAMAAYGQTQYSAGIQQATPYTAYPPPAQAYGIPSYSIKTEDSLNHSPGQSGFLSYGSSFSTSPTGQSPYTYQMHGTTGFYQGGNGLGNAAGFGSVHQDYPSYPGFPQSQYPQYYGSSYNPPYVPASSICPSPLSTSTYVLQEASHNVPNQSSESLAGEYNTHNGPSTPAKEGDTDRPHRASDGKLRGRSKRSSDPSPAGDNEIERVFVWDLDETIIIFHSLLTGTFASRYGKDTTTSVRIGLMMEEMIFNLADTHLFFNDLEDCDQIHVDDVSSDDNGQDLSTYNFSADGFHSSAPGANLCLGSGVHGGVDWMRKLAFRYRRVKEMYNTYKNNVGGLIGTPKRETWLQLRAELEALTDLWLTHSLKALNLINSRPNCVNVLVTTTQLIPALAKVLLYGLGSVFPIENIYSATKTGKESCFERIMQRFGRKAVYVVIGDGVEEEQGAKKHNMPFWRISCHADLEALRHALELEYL
Target sequence (Q15475 whole entry, looked up): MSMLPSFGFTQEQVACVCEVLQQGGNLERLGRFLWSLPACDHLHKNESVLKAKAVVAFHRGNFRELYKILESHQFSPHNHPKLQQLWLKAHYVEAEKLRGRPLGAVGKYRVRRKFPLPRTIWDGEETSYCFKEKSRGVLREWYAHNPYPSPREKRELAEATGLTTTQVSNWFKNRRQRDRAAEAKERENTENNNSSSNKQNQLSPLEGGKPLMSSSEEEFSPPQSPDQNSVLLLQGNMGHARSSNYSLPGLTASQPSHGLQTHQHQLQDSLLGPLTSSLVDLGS
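Six1/Eya2 binding was read as AlphaScreen signal after compounds were pinned into GST-Six1 plus His-tagged Eya2 (5X stock 250/500 nM) in pH 8.0 Tris/NaCl/TCEP buffer, beads added, then incubated 1 h, 37 C, dark.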
DT40 TDP1 no CPT – qHTS for Inhibitors of human tyrosyl-DNA phosphodiesterase 1 (TDP1): qHTS in cells in absence of CPT | DT40 Tdp1-/- hTDP1 cells, no CPT, ATP luminescence, 48 h | Potency, µM (highest dose often 46.2 µM), inactives show at the top dose activity change, negative = growth inhibition, most hits filed as inhibitors | actives 15% (n = 420,000) | AID 686978, 2013; also: potency is read from the fitted curve at half-maximal effect; nearly all actives have a fitted effect of over 55% in size
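A cellular qHTS used chicken DT40 cells lacking endogenous Tdp1 but carrying stably transfected human TDP1. Compounds were applied without camptothecin, and cell growth kinetics were judged by ATP-dependent luminescence after ≥48 hr.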
DT40 TDP1 CPT – DT40-hTDP1 cell growth loss with CPT; chicken DT40 Tdp1-/-;hTDP1 cells + 20 nM CPT, ATP luminescence, 48 h; Potency, µM (series often up to 46.2 µM), without a hit: at the top dose activity change, negative = growth inhibition, hits mostly inhibitors; actives 12% (n = 420,000); AID 686979; also: potency is read from the fitted curve at half-maximal effect; nearly all actives have a fitted effect of over 55% in size
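Cell growth measured by CellTiter-Glo luminescence after a minimum 48 h, 37 C compound exposure with 20 nM CPT in Tdp1-knockout DT40 cells stably expressing hTDP1, seeded 400/well; qHTS titration format.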
IL1B secr inh – inflammasome signaling inhibition, IL-1 beta readout. actives 4.7% (n = 360,000). THP-1 LPS/ATP IL-1B secretion, AlphaLISA, 16 h; stronger effect = lower value. AID 743279. activity change, % at 57.5 µM; in the data active = activity change below about -50%; inconclusive = mostly about -30% to -49%
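Secreted IL-1B measured by AlphaLISA bead assay after 16 h compound exposure of THP-1 cells; compounds (final up to 57.5 uM) added 1 h before LPS (250 ng/mL) and ATP (1.25 mM) stimulation; lower signal means less secretion.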
TDP1 inh – TDP1 (human) enzyme inhibition. Potency, µM (titrated, usually from 130 µM), for inactives: top-dose activity change, negative = inhibition, most hits filed as inhibitors. Q9NUW8. recombinant TDP1, AlphaScreen DNA substrate cleavage. actives 0.28% (n = 350,000); also: potency is read from the fitted curve at half-maximal effect; nearly all actives have a fitted effect of over 40% in size
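AlphaScreen read-out: signal falls as enzyme removes the 3' tyrosine-FITC from a 5'-biotinylated DNA oligo (15 nM, 5 min, RT). Enzyme was E. coli-made recombinant Tdp1 at 1 nM, exposed to compound for 15 min beforehand; beads 10 ug/ml, 10 min.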
* hit, by the source's call; ? = inconclusive; . = no result given; [ ] = dose if it differs, or a comment. This is a sample that favours compounds with a hit; in the whole collection about 18% have one here. Unless noted, calls follow the shape of the dose curve; as a rule, active = well fitted curve in the direction sought with a large enough effect; inconclusive = small, poorly fitted or top-dose-only effect, or another doubt; inactive = no such curve, though single readings can be large; an effect the other way counts as inactive or inconclusive. % is scaled to controls: 0 for no effect and ±100 for the full control effect.

SMILES | CtBP-E1A blk | Six1-Eya2 inh | DT40 TDP1 no CPT | DT40 TDP1 CPT | IL1B secr inh | TDP1 inh
O=C(NCc1ccco1)c1cc(-c2ccccc2)nn1CC1CC(c2cccnc2)=NO1 (stereo unspecified) | 7 | 0 | ? | -28% | -10 | .
O=C(Nc1ccc(O)c(-c2nc3ccccc3s2)c1)c1cc(=O)c2ccccc2o1 | 20 | 12 | 8.2µM* | 9.2µM* | 8 | 3%
C=CCN(Cc1nc(-c2ccccc2)no1)C(=O)c1ccoc1C | -2 | -9 | ? | 29µM* | -7 | 6%
Cc1cccc(N(C(=O)CS(=O)CC(=O)Nc2ccc3c(c2)OCO3)C(C)C(=O)NC2CCCC2)c1C (stereo unspecified) | . | -1 | -7% | -23% | -19 | 2%
COCCN(C(=O)c1oc2ccccc2c1COC)c1c(N)n(CC(C)C)c(=O)[nH]c1=O | -4 | 7 | -10% | -6% | 17 | 0%
Cc1ccc(NC(=O)c2nc(S(C)(=O)=O)ncc2N(Cc2ccccc2)Cc2ccco2)c(C)c1 | . | . | 18µM* | 13µM* | . | 1%
CCn1ccnc1CN1CCCC(CO)(Cc2cccc(OC)c2)C1 (stereo unspecified) | 4 | -1 | ? | -22% | 13 | 3%
COC(=O)c1c(-c2cccs2)csc1NC(=O)COc1ccc(C(C)C)cc1 | . | . | 21µM* | ? | . | -4%
O=S1(=O)[C@H]2C[C@H](CO)O[C@@]2(CO)CN1Cc1ccc(-c2cccc(Cl)c2)cc1 | -2 | 0 | ? | 21µM* | -6 | 0%[56.1 µM]
COC(=O)C1CCN(C(=O)Cn2nnc(-c3cccc(F)c3)n2)CC1 | 7 | 0 | -13% | -6% | 19 | .
CN(C)c1ccc(-c2nc(N(C)C)c3ccccc3n2)cc1 | . | . | 23µM* | ? | . | 10%[56.1 µM]
O=C1C(Cl)=C(N2CCCCCC2)C(=O)N1c1ccc(Cl)cc1 | . | 12 | ? | -7% | 23 | -13%
COc1cc(C(=O)Nc2sc(C(=O)N3CCOCC3)c(C)c2C#N)cc(OC)c1OC | 0 | 7 | 6% | -8% | 3 | 2%
Cc1ccc(CNC(=O)Cn2c(=O)n(-c3ccccc3)c(=O)c3c2c2cc(C)ccc2n3C)cc1 | . | . | 2% | -2% | . | 0%
CCc1cc2c(=O)n(Cc3ccco3)c(SCc3c(C)noc3C)nc2s1 | -6 | -12 | 2.9µM* | 5.8µM* | -5 | 9%
COCCn1c(=O)[nH]c2cc(C(=O)OC)ccc2c1=O | 11 | 0 | -5% | 6% | 65 | 8%
CC(C)N=C1NN=C(c2ccc(Cl)c(Cl)c2)CS1 | -7 | -18 | ? | ? | -74* | 5%
COc1ccc(C2CC(O)(c3ccccc3)Oc3cc(OC)c(OC)c(OC)c32)cc1 (stereo unspecified) | . | -18 | ? | ? | 0 | 19%
O=C(c1cnccn1)N1CCc2ccccc21 | 0 | -1 | -2% | -21% | 4 | -8%
Cc1c(C)c2ccc(OCC(=O)N(C)C3CCS(=O)(=O)C3)c(C)c2oc1=O (stereo unspecified) | 6 | 10 | -5% | -12% | -29 | 3%
O=C(CCl)Nc1ccc2c(c1)OCO2 | 7 | 5 | ? | 13µM* | -97* | 3%
CCOC(=O)c1c(-c2ccc(OC)cc2)csc1NC(=O)CCN1C(=O)c2ccccc2C1=O | -5 | -7 | ? | 16µM* | -18 | -1%
COc1ccc(CCNC(=O)c2ccc3[nH]c(C)c(C)c3c2)cc1OC | . | . | 23µM* | ? | . | 8%
CCc1nc2ccc(C(=O)NCCOc3ccc(OC)cc3)cn2c1N(C=O)Cc1ccc(OC)cc1 | -9 | -2 | ? | 23µM* | 0 | .
CCOC(=O)C1CCCN(S(=O)(=O)NC[C@H]2O[C@@H](n3cnc4c(N)ncnc43)[C@H](O)[C@@H]2O)C1 (stereo partly specified) | 0 | 28 | -4% | ? | 2 | 1%
SMILES | CtBP-E1A blk | Six1-Eya2 inh | DT40 TDP1 no CPT | DT40 TDP1 CPT | IL1B secr inh | TDP1 inh
Cc1ccc(CNS(=O)(=O)c2ccc3c(c2)NC(=O)CO3)cc1 | -9 | 7 | -1% | ? | 1 | 5%
Cc1cc(C)c(S(=O)(=O)N(C)c2ccccc2)c(C)c1 | 30 | 47 | -9% | ? | ? | -3%
CC(CNC(=O)CN(C)CC(=O)Nc1ccccc1Br)c1ccccc1 (stereo unspecified) | -4 | 0 | -6% | -10% | -1 | -3%
O=c1[nH]nc(-c2ccc(F)cc2)cc1-c1ccccc1 | 0 | -4 | -29% | ? | -72* | .
CCOC(=O)C1(Cc2cccc(OC)c2)CCN(Cc2cccn2-c2ccccn2)CC1 | -14 | -12 | ? | -25% | -12 | 0%
Oc1ccc(NC(=S)N=Nc2c(O)[nH]c3ccccc23)cc1 | -72* | -71* | ? | ? | -66* | 8%
Cc1ccc(CN2CCCCC2C(=O)Nc2ccc(Oc3cccnc3)cc2)o1 (stereo unspecified) | 3 | -11 | 7.3µM* | 5.2µM* | 30 | 6%[56.1 µM]
CC(C)(C)c1ccc(C(=O)/C=C2\NC(=O)CS2)cc1 | 5 | -2 | 18µM* | 15µM* | -23 | 5%
O=C(CN1c2ccccc2Sc2ccccc21)NNC(=O)Nc1cccc(Cl)c1 | 0 | -17 | 10µM* | 23µM* | -88* | .
Cc1ccc(-c2nc(CS(=O)CC(=O)NC3CCCC(C)C3C)c(C)o2)cc1 (stereo unspecified) | -6 | -1 | 11% | -17% | -54* | 4%
Cc1ccc(S(=O)(=O)NCCC(=O)NCC(c2cccs2)N2CCOCC2)cc1 (stereo unspecified) | 0 | 6 | -6% | ? | -6 | .
CCc1ccc(CN(Cc2ccco2)c2cnc(S(C)(=O)=O)nc2C(=O)Nc2cccc(C)c2)cc1 | . | . | 21µM* | 13µM* | . | 4%
CCc1ccccc1NC(=O)CNCC(=O)Nc1ccccc1CC | 6 | 4 | -18% | -20% | -3 | .
CCOC(=O)c1cnc2c(Cl)c(Cl)ccc2c1N1CCN(C)CC1 | -1 | -5 | -18% | -22% | -50* | 1%
